Experimental data taken from PubChem BioAssay (EPA / NIEHS).
Records with an inconclusive call do not appear. Where a structure was tested more than once in an assay, its records may differ in their call. Active and inactive are the calls of the source. How the source made its calls, unless noted: active means hit-call score of the fitted dose curve at least 0.9, where 1 is the maximum; inactive means score below 0.9.

How the values were obtained:
[1] = biological target: Retinoic acid receptor RXR-alpha (Homo sapiens) (UniProt P19793); assay: ATG_RXRa_TRANS: Attagene TRANS-FACTORIAL HepG2 Assay for human Retinoid X Receptor alpha (RXRa) (AID 2283012; active means hit-call score of the fitted dose curve at least 0.9, where 1 is the maximum)
Procedure, shortened: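 Read-out: fluorescent reporter-transcript fragments quantified by capillary electrophoresis after RT-PCR. Transiently transfected HepG2 cells carrying GAL4-UAS reporters and NR-GAL4 chimeras were exposed to chemical for 24 h; activity scored as increase over DMSO.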

[2] = biological target: human Retinoid X Receptor beta (RXRb), RXRB (gene 6257) (UniProt P28702); assay: ATG_RXRb_TRANS: Attagene TRANS-FACTORIAL HepG2 Assay for human Retinoid X Receptor beta (RXRb) (AID 2283013; active means hit-call score of the fitted dose curve at least 0.9, where 1 is the maximum)
Procedure, shortened: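 Read-out: reporter mRNA induction via RT-PCR plus capillary electrophoresis fluorescence, analysed as signal increase relative to DMSO. Cells were human HepG2, transiently transfected with GAL4-UAS reporter constructs and chimeric receptor-Gal4 fusions, dosed for 24 h.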

[3] = biological target: human Thyroid Receptor alpha (THRa1), THRA (gene 7067) (UniProt P10827); assay: ATG_THRa1_TRANS: Attagene TRANS-FACTORIAL HepG2 Assay for human Thyroid Receptor alpha (THRa1) (AID 2283014; active means hit-call score of the fitted dose curve at least 0.9, where 1 is the maximum)
Procedure, shortened: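 Measured here is mRNA from a GAL4-UAS reporter in transfected HepG2 cells carrying a Gal4-fused receptor, 24 h post-dose. DMSO served as negative control and baseline.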

[4] = read-out: E-selectin (Homo sapiens) (UniProt P16581); assay: BSK_3C_Eselectin: BioMAP Diversity Plus: 3C Assay for Eselectin Biomarker Activity (AID 2283015); conditions: primary human endothelial cells (HUVEC); actives raise or lower the signal;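 on outcome: cell surface E-selectin protein quantified by ELISA 24 h after dosing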
Procedure, shortened: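 Endpoint derived by bidirectional fitting against DMSO vehicle; signal is ELISA-detected E-selectin from primary HUVEC at 24 h post-dosing, with parallel SRB staining (0.1% SRB, 560 nm) flagging cytotoxicity.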

[5] = read-out: Interleukin-1 alpha (IL1a), IL1A (gene 3552); assay: BSK_BE3C_IL1a: BioMAP Diversity Plus: BE3C Assay for Interleukin-1 alpha (IL1a) Biomarker Activity (AID 2283016); conditions: primary human bronchial epithelial cells; actives raise or lower the signal
Procedure, shortened: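 ELISA read-out of IL-1a from human lung bronchial epithelial primary cells, 24 h post-dose. Gain or loss of signal fitted relative to DMSO negative control.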

[6] = read-out: Monocyte Chemoattractant Protein-1 (MCP1), CCL2 (gene 6347); assay: BSK_3C_MCP1: BioMAP Diversity Plus: 3C Assay for Monocyte Chemoattractant Protein-1 (MCP1) Biomarker Activity (AID 2283017); conditions: primary human endothelial cells (HUVEC); actives raise or lower the signal
Procedure, shortened: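 Using human vascular primary endothelium, researchers measured MCP-1 by ELISA 24 h after treatment, with DMSO serving as negative control for bidirectional fitting.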

[7] = read-out: Monocyte Chemoattractant Protein-1 (MCP1), CCL2 (gene 6347); assay: BSK_4H_MCP1: BioMAP Diversity Plus: 4H Assay for Monocyte Chemoattractant Protein-1 (MCP1) Biomarker Activity (AID 2283018); conditions: primary human endothelial cells (HUVEC); actives raise or lower the signal
Procedure, shortened: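 HUVEC primary cells, 24 h post-dose, MCP-1 by ELISA. Gain or loss of signal fitted bidirectionally vs DMSO baseline. Cytotoxicity: SRB stain (0.1% after 10% TCA fixation), read 560 nm, parallel cultures.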

[8] = read-out: Human Leukocyte Antigen - DR isotype (HLADR), HLA-DRA (gene 3122); assay: BSK_3C_HLADR: BioMAP Diversity Plus: 3C Assay for Human Leukocyte Antigen - DR isotype (HLADR) Biomarker Activity (AID 2283019); conditions: primary human endothelial cells (HUVEC); actives raise or lower the signal;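 on outcome: ELISA of cell-surface HLA-DR on HUVEC 24 h after dosing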
Procedure, shortened: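 Compound added to primary HUVEC cultures, 24 h incubation, then HLA-DR determined by ELISA; endpoint derived by bidirectional fitting relative to DMSO negative control.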

[9] = read-out: Interleukin-8 (IL8), CXCL8 (gene 3576); assay: BSK_3C_IL8: BioMAP Diversity Plus: 3C Assay for Interleukin-8 (IL8) Biomarker Activity (AID 2283020); conditions: primary human endothelial cells (HUVEC); actives raise or lower the signal
Procedure, shortened: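 HUVEC, 3C stimulation; 24 h compound exposure; IL-8 read by ELISA; gain or loss of signal fitted relative to DMSO control.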

[10] = read-out: Monokine induced gamma interferon (MIG), CXCL9 (gene 4283); assay: BSK_3C_MIG: BioMAP Diversity Plus: 3C Assay for Monokine induced gamma interferon (MIG) Biomarker Activity (AID 2283021); conditions: primary human endothelial cells (HUVEC); actives raise or lower the signal;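 on AC50: MIG protein level measured by immunoassay in the treated endothelial cultures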
Procedure, shortened: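 HUVEC, 3C system; 24 h chemical exposure; MIG by ELISA; bidirectional fit vs DMSO baseline.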

[11] = biological target: human Vitamin D Receptor (VDR), VDR (gene 7421) (UniProt P11473); assay: ATG_VDR_TRANS: Attagene TRANS-FACTORIAL HepG2 Assay for human Vitamin D Receptor (VDR) (AID 2283022; active means hit-call score of the fitted dose curve at least 0.9, where 1 is the maximum)
Procedure, shortened: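 Multiplexed TRANS reporter in HepG2; 24 h treatment; reporter mRNA by RT-PCR plus capillary electrophoresis; upregulation scored relative to DMSO.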

[12] = BSK_3C_SRB: Viability Assessment in the BioMAP Diversity Plus: 3C Assay (AID 2283023); conditions: primary human endothelial cells (HUVEC);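 further: cells read 24 h after compound dosing; fitted both ways against DMSO so a hit may be signal rise or drop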
Procedure, shortened: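 Overt cytotoxicity is gauged in parallel confluent HUVEC cultures by SRB total-protein staining at the time of biomarker measurement, 24 h after dosing. Gain or loss of signal is fitted versus DMSO.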

[13] = read-out: Matrix Metallopeptidase 1 (MMP1), MMP1 (gene 4312); assay: BSK_BE3C_MMP1: BioMAP Diversity Plus: BE3C Assay for Matrix Metallopeptidase 1 (MMP1) Biomarker Activity (AID 2283024); conditions: primary human bronchial epithelial cells; actives raise or lower the signal
Procedure, shortened: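 ELISA read-out of MMP1 in human lung bronchial epithelial primary cultures, 24 h post-dose; bidirectional curve fit vs DMSO baseline, gain or loss of signal scored.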

[14] = read-out: Pselectin, SELP (gene 6403); assay: BSK_4H_Pselectin: BioMAP Diversity Plus: 4H Assay for Pselectin Biomarker Activity (AID 2283026); conditions: primary human endothelial cells (HUVEC); actives raise or lower the signal
Procedure, shortened: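 HUVEC, 24 h chemical exposure; P-selectin read by ELISA. Bidirectional curve fit vs DMSO baseline; gain or loss of signal scored.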

[15] = BSK_4H_SRB: Viability Assessment in the BioMAP Diversity Plus: 4H Assay (AID 2283027); conditions: primary human endothelial cells (HUVEC);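 further: cells exposed to compound for 24 h before staining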;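 on AC50: curves fitted both ways versus DMSO so AC50 may be loss or gain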
Procedure, shortened: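 HUVEC, 24 h post-dose; 10% TCA fix, 0.1% SRB stain, A560 nm. Total protein = overt cytotoxicity, parallel to biomarker read. Bidirectional fit vs DMSO baseline.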

[16] = BSK_BE3C_SRB: Viability Assessment in the BioMAP Diversity Plus: BE3C Assay (AID 2283028); conditions: primary human bronchial epithelial cells;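 further: measured 24 h after chemical dosing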;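 on AC50: fitted both ways so AC50 may mark signal gain or loss versus DMSO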
Procedure, shortened: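 SRB total-protein staining (0.1%, after TCA fixation) of chemically dosed human bronchial epithelial primary cells at 24 h; DMSO serves as the negative control for bidirectional curve fitting.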

[17] = read-out: Thrombomodulin, THBD (gene 7056); assay: BSK_3C_Thrombomodulin: BioMAP Diversity Plus: 3C Assay for Thrombomodulin Biomarker Activity (AID 2283029); conditions: primary human endothelial cells (HUVEC); actives raise or lower the signal
Procedure, shortened: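 HUVEC, 3C conditions; compound 24 h; thrombomodulin by ELISA; bidirectional curve fit vs DMSO baseline; parallel SRB total-protein staining for cytotoxicity.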

[18] = read-out: Urokinase-type plasminogen activator receptor (uPAR), PLAUR (gene 5329); assay: BSK_4H_uPAR: BioMAP Diversity Plus: 4H Assay for Urokinase-type plasminogen activator receptor (uPAR) Biomarker Activity (AID 2283030); conditions: primary human endothelial cells (HUVEC); actives raise or lower the signal
Procedure, shortened: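 Endpoint derived via bidirectional curve fitting against DMSO baseline; readout was ELISA detection of uPAR on umbilical vein endothelial cells at 24 h post-treatment, with SRB-stained parallel cultures assessing cytotoxicity.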

[19] = read-out: Vascular endothelial growth factor receptor 2 (Homo sapiens) (UniProt P35968); assay: BSK_4H_VEGFRII: BioMAP Diversity Plus: 4H Assay for Vascular endothelial growth factor receptor 2 (VEGFR2) Biomarker Activity (AID 2283031); conditions: primary human endothelial cells (HUVEC); actives raise or lower the signal;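 on AC50: cell-surface VEGFR2 protein level quantified by ELISA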
Procedure, shortened: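 In this multiplexed HUVEC system, biomarker ELISA was performed after 24 h chemical exposure. Parallel SRB staining (TCA fixation, 560 nm) tracked cytotoxicity; DMSO served as baseline.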

[20] = BSK_3C_Vis: BioMAP Diversity Plus: 3C Assay for Morphology Visualization (AID 2283025); conditions: primary human endothelial cells (HUVEC);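 further: fitted both ways so gain or loss versus DMSO counts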;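 on AC50: light microscopy image of cell morphology used as background control; cells imaged 24 h after dosing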
Procedure, shortened: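 HUVEC, 3C system; light microscopy of morphology at 24 h post-dose. Bidirectional fit vs DMSO baseline. Secondary readout, background-control function.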

Chain of Retinoic acid receptor RXR-alpha (Homo sapiens) (P19793 whole entry, looked up, the tested form may be a part): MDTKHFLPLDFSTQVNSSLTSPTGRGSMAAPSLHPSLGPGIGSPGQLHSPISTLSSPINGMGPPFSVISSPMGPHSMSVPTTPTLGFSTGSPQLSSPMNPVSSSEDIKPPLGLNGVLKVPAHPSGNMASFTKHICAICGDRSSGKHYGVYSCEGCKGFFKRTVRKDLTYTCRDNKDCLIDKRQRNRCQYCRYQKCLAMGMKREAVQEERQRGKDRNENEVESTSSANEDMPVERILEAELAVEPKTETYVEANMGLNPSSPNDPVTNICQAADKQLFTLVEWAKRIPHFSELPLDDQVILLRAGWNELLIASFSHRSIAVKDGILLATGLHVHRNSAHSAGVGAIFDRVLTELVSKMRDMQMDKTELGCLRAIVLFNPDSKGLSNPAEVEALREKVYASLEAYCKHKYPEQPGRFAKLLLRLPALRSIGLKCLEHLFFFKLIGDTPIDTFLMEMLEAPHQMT
Chain of human Thyroid Receptor alpha (THRa1), THRA (gene 7067) (P10827 whole entry, looked up, the tested form may be a part): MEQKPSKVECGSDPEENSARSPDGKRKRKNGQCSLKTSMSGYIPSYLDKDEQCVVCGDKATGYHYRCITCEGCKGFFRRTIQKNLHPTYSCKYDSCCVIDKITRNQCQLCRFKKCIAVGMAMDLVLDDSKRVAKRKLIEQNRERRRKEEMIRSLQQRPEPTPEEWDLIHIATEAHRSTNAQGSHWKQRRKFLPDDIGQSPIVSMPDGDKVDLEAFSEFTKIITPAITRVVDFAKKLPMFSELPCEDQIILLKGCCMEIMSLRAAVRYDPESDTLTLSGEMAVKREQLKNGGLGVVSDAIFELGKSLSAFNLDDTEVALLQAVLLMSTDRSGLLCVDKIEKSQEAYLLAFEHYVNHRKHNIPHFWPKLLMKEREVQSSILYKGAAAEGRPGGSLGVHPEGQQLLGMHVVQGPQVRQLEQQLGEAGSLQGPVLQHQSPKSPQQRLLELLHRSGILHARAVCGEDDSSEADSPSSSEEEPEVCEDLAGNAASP
Chain of human Retinoid X Receptor beta (RXRb), RXRB (gene 6257) (P28702 whole entry, looked up, the tested form may be a part): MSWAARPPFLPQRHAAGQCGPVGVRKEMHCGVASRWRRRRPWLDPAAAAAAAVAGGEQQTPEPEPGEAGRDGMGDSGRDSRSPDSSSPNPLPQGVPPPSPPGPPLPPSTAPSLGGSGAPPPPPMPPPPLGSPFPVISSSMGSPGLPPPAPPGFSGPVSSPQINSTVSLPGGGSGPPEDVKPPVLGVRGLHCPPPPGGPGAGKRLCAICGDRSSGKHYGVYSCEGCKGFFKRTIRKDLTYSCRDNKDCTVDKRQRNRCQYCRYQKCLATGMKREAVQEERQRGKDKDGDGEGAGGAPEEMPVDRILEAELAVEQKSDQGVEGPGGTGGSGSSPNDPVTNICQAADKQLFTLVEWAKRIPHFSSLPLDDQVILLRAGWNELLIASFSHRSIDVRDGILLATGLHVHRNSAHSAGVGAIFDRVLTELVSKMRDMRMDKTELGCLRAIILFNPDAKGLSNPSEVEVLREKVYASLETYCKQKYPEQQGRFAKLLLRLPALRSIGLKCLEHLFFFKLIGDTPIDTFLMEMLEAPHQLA
Chain of E-selectin (Homo sapiens) (P16581 whole entry, looked up): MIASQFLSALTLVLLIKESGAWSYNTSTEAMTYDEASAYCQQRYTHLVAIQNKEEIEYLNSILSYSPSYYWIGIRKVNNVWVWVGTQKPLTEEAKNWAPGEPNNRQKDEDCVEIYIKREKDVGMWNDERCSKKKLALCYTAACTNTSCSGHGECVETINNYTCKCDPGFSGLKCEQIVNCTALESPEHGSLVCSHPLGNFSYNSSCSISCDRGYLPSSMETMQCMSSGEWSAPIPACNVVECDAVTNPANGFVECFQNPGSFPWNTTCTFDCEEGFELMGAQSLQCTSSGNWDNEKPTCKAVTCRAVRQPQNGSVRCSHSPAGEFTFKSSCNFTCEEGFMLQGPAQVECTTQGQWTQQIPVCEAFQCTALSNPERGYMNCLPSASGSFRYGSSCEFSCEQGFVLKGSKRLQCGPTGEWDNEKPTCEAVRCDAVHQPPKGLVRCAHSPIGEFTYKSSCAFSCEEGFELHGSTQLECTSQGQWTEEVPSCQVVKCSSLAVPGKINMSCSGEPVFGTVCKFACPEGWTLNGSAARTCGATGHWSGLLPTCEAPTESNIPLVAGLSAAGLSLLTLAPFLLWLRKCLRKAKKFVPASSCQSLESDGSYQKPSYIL
Chain of human Vitamin D Receptor (VDR), VDR (gene 7421) (P11473 whole entry, looked up): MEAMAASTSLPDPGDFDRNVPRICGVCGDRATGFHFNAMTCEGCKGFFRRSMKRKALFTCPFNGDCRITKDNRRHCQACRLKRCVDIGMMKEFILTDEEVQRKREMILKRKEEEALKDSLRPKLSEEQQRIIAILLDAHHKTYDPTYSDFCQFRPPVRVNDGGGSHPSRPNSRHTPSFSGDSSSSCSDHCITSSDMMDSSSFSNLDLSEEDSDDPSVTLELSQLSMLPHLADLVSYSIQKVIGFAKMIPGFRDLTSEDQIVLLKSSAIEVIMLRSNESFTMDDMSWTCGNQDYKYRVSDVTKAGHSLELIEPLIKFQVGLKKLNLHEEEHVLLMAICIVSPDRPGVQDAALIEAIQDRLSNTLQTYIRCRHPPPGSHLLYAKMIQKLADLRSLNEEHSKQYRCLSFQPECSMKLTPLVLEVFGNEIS

## O=C(O)CCC(F)(F)C(F)(F)C(F)(F)C(F)(F)C(F)(F)C(F)(F)F
[1]
  outcome: inactive
[2]
  AC50: 51.1 µM (active)
[3]
  outcome: inactive
[4]
  outcome: inactive
[5]
  outcome: inactive
[6]
  outcome: inactive
[7]
  outcome: inactive
[8]
  outcome: inactive
[9]
  outcome: inactive
[10]
  outcome: inactive
[11]
  outcome: inactive
[12]
  outcome: inactive
[13]
  AC50: 7.99 µM (active)
  outcome: inactive
[14]
  outcome: inactive
[15]
  outcome: inactive
[16]
  outcome: inactive
[17]
  outcome: inactive
[18]
  outcome: inactive
[19]
  outcome: inactive

## O=C1c2ccc(O)c(O)c2C(=O)c2c(O)ccc(O)c21
[1]
  outcome: inactive
[2]
  outcome: inactive
[3]
  AC50: 13.8 µM (active)
[4]
  outcome: inactive
[5]
  outcome: inactive
[6]
  outcome: inactive
[7]
  outcome: inactive
[8]
  outcome: inactive
[9]
  outcome: inactive
[10]
  outcome: inactive
[11]
  outcome: inactive
[12]
  outcome: inactive
[13]
  outcome: inactive
[20]
  outcome: inactive
[14]
  outcome: inactive
[15]
  outcome: inactive
[16]
  outcome: inactive
[17]
  outcome: inactive
[18]
  outcome: inactive
[19]
  outcome: inactive

## CC1=CC(=O)c2ccccc2C1=O
[1]
  outcome: inactive
[2]
  outcome: inactive
[3]
  outcome: inactive

## OCCN1CN(CCO)CN(CCO)C1
[1]
  outcome: inactive
[2]
  outcome: inactive
[3]
  outcome: inactive
[4]
  AC50: 34.1 µM (active)
[5]
  AC50: 4.12 µM (active)
[6]
  AC50: 31.1 µM (active)
[7]
  AC50: 35.5 µM (active)
[8]
  AC50: 28 µM (active)
[9]
  AC50: 29.2 µM (active)
[10]
  AC50: 36.6 µM (active)
[11]
  outcome: inactive
[12]
  AC50: 32.1 µM (active)
[13]
  outcome: inactive
[20]
  AC50: 14.9 µM (active)
[14]
  AC50: 23.1 µM (active)
[15]
  AC50: 31.5 µM (active)
[16]
  outcome: inactive
[17]
  outcome: inactive
[18]
  AC50: 29 µM (active)
[19]
  AC50: 33.9 µM (active)

## NCc1cccc(CN)c1
[1]
  outcome: inactive

## CN(C)c1ccc(C(=C2C=CC(=[N+](C)C)C=C2)c2ccccc2)cc1
[1]
  outcome: inactive
[2]
  AC50: 1.36 µM (active)
  outcome: inactive
[3]
  outcome: inactive
[4]
  AC50: 0.205 µM (active)
[5]
  AC50: 0.214 µM (active)
[6]
  AC50: 0.0082 µM (active)
[7]
  AC50: 0.0192 µM (active)
[8]
  AC50: 0.0082 µM (active)
[9]
  AC50: 0.668 µM (active)
[10]
  AC50: 0.356 µM (active)
[11]
  outcome: inactive
[12]
  AC50: 0.055 µM (active)
[20]
  AC50: 0.00948 µM (active)
[14]
  AC50: 0.0138 µM (active)
[15]
  AC50: 0.0527 µM (active)
[16]
  AC50: 2.72 µM (active)
[17]
  outcome: inactive
[18]
  AC50: 0.00549 µM (active)
[19]
  AC50: 0.0249 µM (active)

## CCC(=O)O
[1]
  outcome: inactive
[2]
  outcome: inactive

## COc1cccc(O)c1
[1]
  outcome: inactive
[2]
  outcome: inactive
[3]
  outcome: inactive
[4]
  outcome: inactive
[5]
  outcome: inactive
[6]
  outcome: inactive
[7]
  outcome: inactive
[8]
  outcome: inactive
[9]
  outcome: inactive
[10]
  outcome: inactive
[12]
  outcome: inactive
[13]
  AC50: 0.193 µM (active)
[20]
  outcome: inactive
[14]
  outcome: inactive
[15]
  outcome: inactive
[16]
  outcome: inactive
[17]
  outcome: inactive
[18]
  outcome: inactive
[19]
  outcome: inactive
